Bioassay records from PubChem BioAssay.
JMJD2A Tudor inh = qHTS Assay for Inhibitors of JMJD2A-Tudor Domain; 390,000 compounds, 4.4% hits; Lysine-specific demethylase 4A (Homo sapiens), O75164; Potency, µM (titrated, usually from 114 µM), inactives show at the top dose activity change, negative = inhibition, hits mostly inhibitors; AlphaScreen JMJD2A-Tudor / H3K4me3 peptide binding; also: potency is read from the fitted curve at half-maximal effect; % is scaled to controls: 0 for no effect and ±100 for the full control effect; nearly all actives have a fitted effect of over 50% in size
Sfp inh = qHTS Assay for Inhibitors of Bacillus subtilis Sfp phosphopantetheinyl transferase (PPTase). 4'-phosphopantetheinyl transferase ffp (Bacillus subtilis), Q9F4F7. Biochemical Sfp PPTase activity, qHTS. Potency, µM, for the others: largest response in the series, negative = inhibition, most hits filed as inhibitors. 310,000 compounds, 3.5% hits. AID 1490, 2009;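 also: the enzyme is Sfp with the accession as filed and its product quenches rhodamine fluorescence; potency is read from the fitted curve at half-maximal effect; 0% = enzyme reaction without inhibitor and -100% = no enzyme wells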
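After 15 min at room temperature with compound, 15 nM Sfp received 5 uM rhodamine-CoA plus 12.5 uM BHQ-2-ybbR (50 mM Hepes pH 7.6, 10 mM MgCl2). Rate came from the fluorescence difference over 30 min, ex 525/em 598 nm.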
HP1b binding inh = HTS for Inhibitors of HP1-beta Chromodomain Interactions with Methylated Histone Tails | AlphaScreen HP1-beta / biotin-H3K9me3 peptide binding | Potency, µM (series often up to 114 µM), for the others: at the top dose activity change, negative = inhibition, usual class: inhibitors | 390,000 compounds, 0.56% hits; also: potency is read from the fitted curve at half-maximal effect; nearly all actives have a fitted effect of over 70% in size
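Compound inhibition of the preformed complex between 50 nM HP1-beta and 50 nM biotinylated H3K9me3 peptide was read by AlphaScreen. Buffer was PBS pH 7.4 with 0.01% Tween-20. Incubations ran 30 min at room temperature, with 10 ug/mL donor/acceptor beads.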
BAZ2B inh = qHTS Assay for Inhibitors of BAZ2B. Potency, µM (highest dose often 114 µM), without a hit: at the top dose activity change, negative = inhibition, most hits filed as inhibitors. AlphaScreen BAZ2B-H3K14Ac peptide displacement. 360,000 compounds, 4.4% hits. Bromodomain adjacent to zinc finger domain protein 2B (Homo sapiens), Q9UIF8; also: potency is read from the fitted curve at half-maximal effect; % is scaled to controls: 0 for no effect and ±100 for the full control effect; nearly all actives have a fitted effect of over 60% in size
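BAZ2B (50 nM) with biotin-H3(5-23)K14Ac peptide (50 nM) in PBS pH 7.4, 0.01% Tween-20, preformed 30 min, then compound 30 min at room temperature; top concentration 110uM. AlphaScreen streptavidin donor/nickel chelate acceptor beads (10 ug/mL final), 20 min dark, signal read.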
L3MBTL1 block = qHTS Assay for the Inhibitors of L3MBTL1. Lethal(3)malignant brain tumor-like protein 1 (Homo sapiens), Q9Y468. AlphaScreen L3MBTL1–H3K9me1 peptide binding. Potency, µM (highest dose often 57.1 µM), inactives show top-dose activity, negative = inhibition, usual class: inhibitors. 230,000 compounds, 0.66% hits. AID 485360, 2010; also: potency is read from the fitted curve at half-maximal effect; % is scaled to controls: 0 for no effect and ±100 for the full control effect; nearly all actives have a fitted effect of over 60% in size
Target sequence (Q9Y468 whole entry, looked up): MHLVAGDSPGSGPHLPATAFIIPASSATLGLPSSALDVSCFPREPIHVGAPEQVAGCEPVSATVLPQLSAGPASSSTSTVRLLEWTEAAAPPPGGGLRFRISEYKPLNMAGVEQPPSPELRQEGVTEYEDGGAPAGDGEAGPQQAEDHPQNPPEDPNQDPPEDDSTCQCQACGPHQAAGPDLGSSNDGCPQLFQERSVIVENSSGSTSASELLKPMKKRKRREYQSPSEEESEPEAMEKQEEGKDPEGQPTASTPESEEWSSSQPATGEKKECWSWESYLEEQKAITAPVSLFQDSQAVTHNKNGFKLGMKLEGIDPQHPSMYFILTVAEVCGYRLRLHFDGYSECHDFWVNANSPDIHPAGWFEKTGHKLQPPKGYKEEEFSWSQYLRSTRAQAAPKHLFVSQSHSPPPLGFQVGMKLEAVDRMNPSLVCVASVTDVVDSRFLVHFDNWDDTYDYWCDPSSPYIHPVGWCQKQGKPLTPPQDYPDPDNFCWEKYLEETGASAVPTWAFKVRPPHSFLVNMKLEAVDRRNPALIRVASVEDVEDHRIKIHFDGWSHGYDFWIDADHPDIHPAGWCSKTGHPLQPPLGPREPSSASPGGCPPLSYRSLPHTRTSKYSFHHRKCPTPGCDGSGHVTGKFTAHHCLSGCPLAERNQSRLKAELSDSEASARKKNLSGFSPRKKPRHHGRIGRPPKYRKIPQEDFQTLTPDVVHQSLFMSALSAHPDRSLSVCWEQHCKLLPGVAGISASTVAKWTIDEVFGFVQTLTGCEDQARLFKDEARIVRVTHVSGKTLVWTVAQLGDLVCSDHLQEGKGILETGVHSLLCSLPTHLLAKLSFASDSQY
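AlphaScreen assay: L3MBTL1 (50 nM final) was preincubated 30 min at room temperature with biotinylated H3(1-15)K9me1 peptide (75 nM final), then 30 min with library compounds; streptavidin donor and nickel chelate acceptor beads (10 ug/mL final) added, 30 min dark.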
G9a block = qHTS Assay for Inhibitors of Histone Lysine Methyltransferase G9a | Histone-lysine N-methyltransferase EHMT2 (Homo sapiens), Q96KQ7 | G9a H3K9 monomethylation, AlphaScreen, 2 h | Potency, µM (highest dose often 102 µM), without a hit: top-dose activity, negative = inhibition, hits mostly inhibitors | 350,000 compounds, 8.8% hits | AID 504332, 2011; also: potency is read from the fitted curve at half-maximal effect; % is scaled to controls: 0 for no effect and ±100 for the full control effect; nearly all actives have a fitted effect of over 75% in size
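Using a bead-based AlphaScreen, monomethylated H3K9 product from 2 h room-temperature reactions (G9a 20 nM, peptide 500 nM, SAM 20 uM) was detected with 0.5 ug/mL rabbit anti-H3K9me1 antibody.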
Sfp PPTase conf = Confirmation qHTS Assay for Inhibitors of Bacillus subtilis Sfp phosphopantetheinyl transferase (PPTase); Potency, µM (doses to about 114 µM), without a hit: at the highest dose activity change, negative = inhibition, usual class: inhibitors; Sfp PPTase enzymatic assay, qHTS titration; shares compounds with Sfp inh; 380 compounds, 79% hits; AID 2701, 2010;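 also: potency is read from the fitted curve at half-maximal effect; plate controls were uninhibited Sfp reaction for no effect and no enzyme control for full effect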
Sfp gel assay = Gel-Based Assay for Inhibitors of Bacillus subtilis Sfp phosphopantetheinyl transferase (PPTase) | shares compounds with Sfp inh | purified Sfp, gel-based phosphopantetheinylation read-out | Potency, µM, hits mostly inhibitors | 210 compounds, 20% hits;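 active = potency below 100 µM; inconclusive = dose-dependent response but potency above 100 µM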;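 also: band intensities scaled against SCH202676 control wells before curve fitting; potency is an IC50 for inhibitors of Sfp transfer activity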
Starred values were filed as active, the others as inactive; i = inactive; ? = inconclusive; . = no result shown; [ ] = another dose, or the depositor's remark. A selection: hits, their analogues and other compounds. The true share with any hit is near 12%. Unless noted, calls follow the shape of the dose curve; as a rule, active = well fitted curve in the direction sought with a large enough effect; inconclusive = small, poorly fitted or top-dose-only effect, or another doubt; inactive = no such curve, though single readings can be large; an effect the other way counts as inactive or inconclusive.

SMILES	JMJD2A Tudor inh	Sfp inh	HP1b binding inh	BAZ2B inh	L3MBTL1 block	G9a block	Sfp PPTase conf	Sfp gel assay
O=C(O)CNc1nc(-c2ccccc2)c2cc([N+](=O)[O-])ccc2n1	-21.6%	6.31µM*	20.0%	79.4µM*	-12.2%	7.94µM*	14.8µM*	?
Cc1ccc(S(=O)(=O)Nc2cccc3ccc(C)nc23)cc1	11.7%	-18.3%	.	.	.	.	.	.
CO/N=C(\C(=O)N[C@@H]1C(=O)N2C(C(=O)[O-])=C(C[n+]3cccc4c3CCC4)CS[C@H]12)c1csc(N)n1	.	56.2µM*	.	.	.	-26.7%[12.7 µM]	41.8µM*	55.6µM*
COc1ccc(N2CC(NC(=O)Nc3ccccc3)CC2=O)cc1 (stereo not drawn)	-8.4%	8.8%	26.2%	9.7%	.	42.4%	.	.
CC(/C=N/N1CCN(c2ccc(C)cc2)CC1)=C\c1ccccc1	-25.1%	13.8%	1.4%	-10.1%	-13.3%	2.1%[59 µM]	.	.
O=C(COc1ccc(F)cc1)Nc1ccccc1C(=O)OCc1cc(=O)n2ccsc2n1	-24.5%	.	56.4%	?	.	-23.0%[59 µM]	.	.
COc1ccc(/C=C2/SC(=S)N(CCCC(=O)Nc3cccc(O)c3)C2=O)cc1	?	-0.2%	?	?	.	?	.	.
O=C(CSc1nnc(-c2ccncc2)n1Cc1ccco1)OC1CCCCC1	-9.6%	14.1µM*	22.9%	-30.8%	.	-38.6%[12.7 µM]	52.7µM*	i
CC(/C=N/n1c(-c2cc(C)[nH]n2)n[nH]c1=S)=C\c1ccccc1	?	?	7.0%	-36.7%	-12.8%	?	.	.
NC(=O)Cn1c(=O)n(Cc2ccco2)c(=O)c2c3c(sc21)CCCCC3	56.2µM*	10µM*	-45.1%	?	?	20µM*	18.7µM*	.
CO/N=C(/C(=O)N[C@@H]1C(=O)N2C(C(=O)O)=C(CSC(=O)c3ccco3)CSC12)c1csc(N)n1 (stereo partly drawn)	.	56.2µM*	.	.	.	?	46.9µM*	6.17µM*
O=C(COC(=O)/C=C/c1ccco1)NCc1ccccc1Cl	-13.3%	7.94µM*	24.5%	14.8%	17.9%	44.7µM*	37.3µM*	i
CCc1ccc(CNc2ccc(O)cc2)cc1	56.2µM*	11.2µM*	-86.1%	39.8µM*	7.94µM*	?	37.3µM*	i
CC(C)C(c1nnnn1Cc1ccc(F)cc1)N1CCN(c2ccc(O)cc2)CC1 (stereo not drawn)	39.8µM*	15.8µM*	70.8µM*	-33.4%	-29.0%	12.6µM*	46.9µM*	.
O=C(NCCOCCn1c(=O)oc2ccccc21)Nc1ccc(F)cc1F	-25.5%	.	-0.3%	-3.2%	.	-23.8%[59 µM]	.	.
CCOc1ccccc1CNc1ccc(O)cc1	56.2µM*	10µM*	?	35.5µM*	?	-136.9%[59 µM]	10.5µM*	i
Cc1cn2c(=O)c(S(=O)(=O)Nc3ccc(OC(F)(F)F)cc3)c(C)nc2s1	-8.4%	.	39.6%	-11.4%	.	-25.4%[59 µM]	.	.
CCc1c(C)nc2cc(-c3cc(OC)cc(OC)c3)nn2c1N1CCCC1	6.5%	15.8µM*	61.6%	11.7%	-8.3%[11.4 µM]	35.0%[59 µM]	46.9µM*	.
